Usually inhibition stands for the relative decrease from the control value, in per cent.

Each structure is given as a SMILES string. The campaign covered roughly 6,200 compounds. About 2,900 (47%) were called active. So high a share suggests a set chosen from earlier hits. The list shows a part of the results. Values without a mark were called inactive. Cut-off read from the data, not from the text of the source: active = inhibition above about 50%; inactive = the rest.

This assay in a line: Mycobacterium tuberculosis growth inhibition, primary screen (AID 1259343). The settings on record: inhibition: at 10 µM, active compounds read high; outcome: 10 uM.
Take `Cc1cc(NC(=O)C(C)C)n(-c2nc(C)c(C)c(=O)[nH]2)n1`: the inhibition is -18.6%.

For the molecule `Cc1ccc(-n2cc(CNCCc3ncc(C)[nH]3)c(-c3ccc(F)cc3)n2)cc1`, the inhibition was 93% (active).

With `CN(C)C(=O)CSCC(=O)O`, the inhibition is -0.78%. On to `COc1cc(NC(=O)c2ccc(N3CCC(C)=N3)cc2)cc(OC)c1`, for which the inhibition was 71% (active). With `C(=NNc1ccc2ccccc2n1)c1ccc2c(c1)OCCO2` the figure was 27.8%. With `Cc1cnc(C)c(N2CCN(Cc3nc(-c4ccc5c(c4)OCO5)no3)CC2)n1` the figure was 92.2% (active); with `N#Cc1cccc(CSc2n[nH]c(=O)n2C2CC2)c1`, 3.74%. To `Cc1ccc(C)c(N2CCN(C(=O)c3ccc4c(=O)nc5c(-c6ccccc6)n[nH]n5c4c3)CC2)c1` belongs 46.6%. Take `CCOC(=O)CCCNC(=O)CSc1n[nH]c(-c2ccc(Br)cc2)n1`: the inhibition is 74.5% (active).

Regarding `O=S(=O)(NCCCCOc1ccc(Cl)cc1)c1cccc(F)c1`, the inhibition was 88.5% (active). Take `COc1ccccc1-c1cc(C(=O)O)nc2cc(-c3ccc(Cl)cc3)nn12`: the inhibition was 43.3%. To `Cc1nn2c(=O)[nH]c(SCc3cccnc3)nc2c1-c1ccccc1` belongs 33.2%; to `CCN1CCc2c(sc3nc(C4CCCCC4)nc(N4CCNCC4)c23)C1`, 50.1% (active). As for `O=C(CCl)N1CCN(c2ccccc2F)CC1`, the inhibition is 97.1% (active).

On to `COc1ccc(C(N)c2csc(Nc3ccc(C(F)(F)F)cn3)n2)cc1` (centres undefined), for which the inhibition is 86.2% (active). With `CCOC(=O)C(C)Sc1ncnc2c1nnn2-c1ccc(OC)cc1` (centres undefined) the figure was 75.5% (active); with `Cc1c(Cl)cccc1Nc1ccccc1C(=O)O`, 101% (active). As for `O=S(=O)(Nc1cc(Cl)cc(Cl)c1)c1cc(Cl)ccc1Cl`, the inhibition was 56.9% (active). With `S=C(SC1OCCOC1SC(=S)N1CCOCC1)N1CCOCC1` (centres undefined) the figure was 99.8% (active); with `CSc1nsc(SC)c1NC(=O)OC1CCCCC1`, 11.5%; with `CCCn1cc(NC(=O)c2cc(-c3ccccc3)on2)cn1`, 85.3% (active). Regarding `OC1(c2ccccc2)CC(=NC2=NN(c3ccccc3)CC2)C=C1c1ccccc1` (centres undefined), the inhibition is 84% (active). With `COc1ccnc(NC2CCC(c3ccccc3)CC2)n1` (centres undefined) the figure was 68.9% (active); with `O=S(=O)(/C=C/c1ccc(Cl)cc1)Oc1ccc(F)c(F)c1`, 92.7% (active); with `CC(=NNC(N)=S)c1ccc2c(c1)OCCO2`, 69% (active). In the case of `O=C(O)c1cnc(/C=C/c2cccc(C(F)(F)F)c2)s1`, the inhibition was -17.4%. With `OCC1(CCOc2ccccc2)CCN(Cc2cc3ccccc3o2)CC1`, the inhibition was 28.8%. Consider `O=C(NC1CCS(=O)(=O)C1)c1ccc(Br)o1` (centres undefined), for which the inhibition was 10.7%. To `COC(=O)C(=O)N1CCC(c2nc(-c3ccc(Cl)cc3)no2)CC1` belongs 20.8%; to `Cc1ccc(OCCN(C)C(=O)CCc2nnc(CCc3c[nH]c4ccccc34)o2)cc1`, 44.4%; to `CCOc1ccc(OCCCOc2ccc(I)cc2)cc1`, 92.8% (active). With `CN(C(=O)CN1CCC(c2cc3ccccc3[nH]2)CC1)C1CC1` the figure was -6.34%; with `CN(CC1Cc2ccccc2O1)C(=O)Nc1nc(-c2ccccc2)ns1` (centres undefined), 4.41%; with `CCCCOc1ccc(NC(=O)CC2CCCC2)cn1`, 99.4% (active).

Turning to `CN1CCc2c(sc(NC(=O)CS(=O)(=O)c3ccccc3)c2-c2nc3ccccc3s2)C1`, the inhibition is 25.4%. In the case of `CCCc1ccc(C(O)c2ncc(-c3cccc(F)c3)[nH]2)cc1` (centres undefined), the inhibition is 35.4%. Turning to `Cc1ccc(N=Cc2c(Nc3ccccc3)nc3c(C)cccn3c2=O)cc1`, the inhibition was -12%. With `Cc1nc(-n2nc(C3CC3)cc2NC(=O)c2ccccc2Cl)[nH]c(=O)c1C` the figure was 80.4% (active). With `COc1cccc(Nc2nccc3c2cc(-c2ccc(N(C)C)cc2)n3C)c1` the figure was 81.2% (active).

For `CC(=O)N=c1c(Nc2ccc(Cl)cc2)nc(=O)[nH]n1C`, the inhibition is 85.5% (active).

Take `COCCCN=C1NN=C(c2cc(C)n(Cc3ccco3)c2C)CS1`: the inhibition is 63.8% (active). For `O=C1CC(=O)N2C(c3ccccc3)=CSC2(OCCS)N1` (centres undefined), the inhibition is -5.38%. To `NC(c1csc(Nc2nncc3ccccc23)n1)C1CCCCC1` (centres undefined) belongs 97.4% (active). Take `COc1ccc(OCCSc2nnnn2C2CCCCC2)cc1`: the inhibition was -35.2%.

In the case of `COc1ccccc1OCC(=O)N1CCC(Oc2nc3c(C)cccc3s2)CC1`, the inhibition is 20.8%. To `S=C(Nc1ccc(-n2cnnn2)cc1)NC1CC2CCC1C2` (centres undefined) belongs 103% (active); to `Cc1nonc1OCCCNc1ccc([N+](=O)[O-])cc1`, 37.2%. With `O=C(Cc1cc(-c2cc3ccccc3o2)on1)NCCC1=CCCCC1` the figure was 32.4%.

As to `Cc1cc(C)c2ccc(O)cc2n1`, the inhibition is 83.4% (active). Take `CC1Sc2ccc(C(=O)N(C)Cc3cccc(Cl)c3)cc2NC1=O` (centres undefined): the inhibition was 30.6%.

For `Fc1ccccc1CC1CCN(Cc2nc(-c3cccs3)no2)CC1`, the inhibition is 83.9% (active). To `Cn1ccc(NC(=O)c2cc3c(s2)CCC(C(C)(C)C)C3)n1` (centres undefined) belongs 49.2%; to `O=C1CC(C(=O)NCc2ccccc2Cl)c2ccc(F)cc2N1` (centres undefined), 87.3% (active); to `CCN=c1scc(-c2ccc(C)c(C)c2)n1N=Cc1cccnc1`, -8.38%. To `COc1ccc(NS(=O)(=O)c2ccc(Cl)c(Cl)c2)cc1` belongs 86.7% (active); to `O=[N+]([O-])c1ccc(N2CCN(Cc3c(F)cccc3Cl)CC2)cc1`, 86.5% (active). With `O=C(O)C1C2C=CC(O2)C1C(=O)NCc1ccccc1Cl` (centres undefined) the figure was 23.3%. Take `Cc1[nH]nc(Nc2ccc(Cl)c(Cl)c2)c1[N+](=O)[O-]`: the inhibition was 70.3% (active). With `CN(C)c1ccc(C=NNC2=Nc3cccc4cccc2c34)cc1` the figure was 18.6%; with `OCC1(CCCc2ccccc2)CCN(Cc2cc(Cl)ccc2O)CC1`, 38.5%; with `CSc1nnc(SCc2nc3sc(C(=O)O)c(C)c3c(=O)[nH]2)s1`, 80.8% (active).

Turning to `CC(SC(=S)N1CCCC1)c1nc(C2CC2)no1` (centres undefined), the inhibition is -46.6%. To `Cc1cccc(CO[C@]2(C(=O)NCC3CCCO3)CC(OCc3ccc(F)cc3)[C@H](O)[C@H](O)C2)c1` (some centres undefined) belongs -13%; to `O=S(=O)(c1cc(Br)ccc1Br)N1CCc2ccccc21`, 102% (active); to `CC(C)CC(N)c1csc(Nc2ccc(C(F)(F)F)cn2)n1` (centres undefined), 91.8% (active). To `COC(=O)C1=C(C(=O)OC)SC(=CC(=S)c2ccc(OC)cc2)S1` belongs 82.8% (active); to `CCc1cc(=O)[nH]c(-n2nc(C)cc2NC(=O)C(C)(C)Oc2ccc(Cl)cc2)n1`, -31%; to `O=c1cc(CN2CCc3ccccc32)occ1OCc1ccc(Cl)cc1`, 1.87%.

With `CC(C)(C)c1cc2nc(C(=O)O)cc(-c3cccc(C(F)(F)F)c3)n2n1`, the inhibition is 43.3%.

Source of the values: PubChem BioAssay AID1259343 (VanderVen Lab, College of Veterinary Medicine, Cornell …, 2017).
